Measurements from PubChem BioAssay (NCI).
About 83,000 compounds went through this panel and 20% of them were active in at least one assay; those are over-represented in the sample as a whole.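 48-hour exposure, single concentration, 96-well plates; percent growth endpoint where 0 means no net growth. Active: below 10.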 A number with no mark means an inactive call. Active and inactive are the calls of the source.

Tests used:
Assay in all cases: NCI-60 one-dose screen, 48 h (100 = growth as untreated, 0 = no growth, -100 = all killed)
Details in all cases: 10 µM unless noted
NCI-H23 lung = system: NCI-H23 lung
NCI-H226 lung = system: NCI-H226 lung
NCI-H322M lung = system: NCI-H322M lung
HOP-62 NSCLC = system: HOP-62 NSCLC
NCI-H460 lung = system: NCI-H460 lung
HOP-92 NSCLC = system: HOP-92 NSCLC
NCI-H522 lung = system: NCI-H522 lung
A549/ATCC NSCLC = system: A549/ATCC NSCLC
786-0 renal = system: 786-0 renal
COLO 205 colon = system: COLO 205 colon

Compound	growth (NCI-H23 lung)	growth (NCI-H226 lung)	growth (NCI-H322M lung)	growth (HOP-62 NSCLC)	growth (NCI-H460 lung)	growth (HOP-92 NSCLC)	growth (NCI-H522 lung)	growth (A549/ATCC NSCLC)	growth (786-0 renal)	growth (COLO 205 colon)
COc1ccc(Cl)c([N+](=O)[O-])c1	98.5%	101%	98.8%	93.4%	108%	98%	95.7%	99.6%	99.2%	116%
N#Cc1c(-c2ccc(F)cc2)nc(N/N=C/c2cccc(O)c2)nc1N1CCOCC1	99.9%	100%	81.4%	92%	98.3%	64.4%	69.5%	82.3%	65.1%	73.4%
C=C(C)[C@@H]1CC[C@]2(C(=O)OCCOCCOCC[P+](c3ccccc3)(c3ccccc3)c3ccccc3)CC[C@]3(C)[C@H](CC[C@@H]4[C@@]5(C)CC[C@H](OC(=O)C(Cl)Cl)C(C)(C)[C@@H]5CC[C@]43C)[C@@H]12	0.446% (active)	-2.33% (active)	21%	11%	-13.3% (active)	-67.5% (active)	-24.4% (active)	6.87% (active)	-85.1% (active)	-83.7% (active)
COc1cc(C)ccc1Oc1nc(Nc2ccc(N3CCOCC3)cc2)ncc1N=Cc1cc(C(F)(F)F)cc(C(F)(F)F)c1	70.4%	55.4%	79.7%	61.1%	44.6%	67.8%	27.3%	70%	76.6%	68.3%
CN1CCN(/C=C2\CC(C(=O)NCc3ccc(Cl)cc3Cl)NC2=O)CC1 (stereo not given)	99.5%	85.7%	104%	108%	104%	98.8%	98.3%	94.2%	116%	116%
Nn1c(SCC(=O)Nc2ccc(Cl)cc2)nnc1-c1cc(F)c(Cl)cc1Cl	93%	93.5%	80.2%	55.8%	90%	76.6%	66.1%	87.2%	93.4%	96.6%
COc1ccc2nc3c(n2c1)C(=O)C(=O)c1ccccc1-3	-42.1% (active)	14.9%	-60.9% (active)	-72.9% (active)	14.9%	37.4%	-69.9% (active)	-24.3% (active)	8.6% (active)	42.7%
O=c1c2ccccc2oc2ccc(OCCCCCCN3CCCCCC3)cc12	39.2%	74.1%	74.3%	74.1%	35%	74.6%	46%	40.4%	27.1%	-5.01% (active)
NCCCn1c2c(c3cc(-c4ccn[nH]4)ccc3c1=O)C(=O)c1ccccc1-2	57.6%	56.9%	67.8%	42.4%	11.8%	79.2%	30.6%	28.4%	41%	43.8%
CCCCCCC/C=C/[C@H]1O[C@]23C(=O)C[C@@]4(C[C@@H](OC5OC(CO)C(O)C(O)C5O)C[C@@H]4[C@H]2C=C1C)OC3=O (stereo not given in full)	40.8%	65.2%	56.2%	17.3%	49%	59%	-44.7% (active)	62.2%	5.03% (active)	35.9%
CCOC(=O)c1sc(/N=C2\NC(=O)/C(=C/c3ccc(N4CCN(C)CC4)cc3)S2)nc1C	99.3%	99.7%	97.6%	105%	109%	108%	77.4%	89.6%	87%	109%
O=c1nc(-c2ccccc2)c2cc(-c3ccc(N4CCCC4)nc3)ccc2[nH]1	73.1%	77.2%	82.6%	62.6%	57.7%	61.4%	37.6%	59.7%	69.5%	88.3%
O=c1c2ccccc2n(CC(O)CN2CCCC2)c2c(Br)cccc12 (stereo not given)	131%	122%	110%	100%	106%	90.2%	101%	87%	98.8%	82.4%
Nc1ccc(C2=NN(C(=O)c3cc(-c4ccc(Cl)cc4)nc4ccccc34)C(c3ccccc3)C2)cc1 (stereo not given)	43.6%	53%	45.7%	35.4%	18.8%	50.9%	24%	40.7%	21.7%	30%
O=C(/C(=C/c1ccc([N+](=O)[O-])cc1)SCc1ccc(Cl)cc1)c1ccc(F)cc1	57%	66.7%	100%	68.7%	83.1%	80.3%	-1.33% (active)	80.5%	76.9%	48.3%
CN(C)CCCn1c2c(c3cc(-c4cccc(S(N)(=O)=O)c4)ccc3c1=O)C(=O)c1ccccc1-2	57.4%	77.8%	77.3%	53.1%	14.1%	104%	44.9%	64.7%	30.6%	59.1%
COc1ccc(Nc2cc(NC(=O)CNc3cc(OC)c(Cl)c(OC)c3Cl)ncn2)cc1	90.2%	68.5%	88%	83.1%	89.3%	74.3%	65.5%	71.1%	88.1%	89.5%
Clc1ccc2c(NCCCNC3CCCCC3)ccnc2c1	112%	108%	101%	91.1%	104%	80.4%	107%	120%	68.5%	93.5%
CCc1ccc(OCc2ccccc2C(=O)Nc2ccc3nc(C)cc(N)c3c2)cc1	-73.2% (active)	-45.8% (active)	-92.9% (active)	-78.6% (active)	-67.6% (active)	-87.2% (active)	-84.5% (active)	-73.6% (active)	-88.9% (active)	-79% (active)
c1ccc(-c2cn3ccnc3c(-c3ccc4c(c3)ncn4C3CCCCC3)n2)cc1	103%	106%	97.1%	87.1%	104%	89.1%	83.9%	91%	91.8%	99.7%
NC(=O)C(O)(c1ccccc1)c1ccccc1	101%	99.2%	105%	91.6%	104%	83.2%	84.2%	91%	102%	115%
O=C1Nc2ccccc2C12C=C(c1ccccc1)Nc1c2c(-c2ccccc2)nn1-c1ccccc1 (stereo not given)	84.1%	96.9%	82.7%	81.4%	36.5%	66.4%	69.4%	44.8%	80.6%	80.8%
C#C[C@@]1(O)[C@@H](CO)O[C@@H](n2cc(Cl)c3c(N)ccnc32)[C@@H]1O	71.9%	96.7%	74.6%	120%	25.1%	48.2%	75.1%	67%	81.2%	63.4%
CC(C)(C#N)c1cc(F)cc(C(=O)Nc2cc(Nc3ncccc3-c3ncnc4nc[nH]c34)ccc2F)c1	16.8%	41.3%	53.3%	44.9%	30.5%	-0.389% (active)	7.73% (active)	42.1%	63%	6.56% (active)
COc1ccc(C(=O)c2cc(F)c(F)c(OC)c2F)cc1OC(=O)CCl	58.3%	105%	75.8%	39%	20.5%	52.9%	30.6%	53.8%	89.6%	108%
N#Cc1c(-c2ccc(F)cc2)nc(N=Nc2c(O)[nH]c3ccc(Cl)cc23)nc1N1CCOCC1	37.4%	10.5%	46.9%	11.6%	51.8%	-9.97% (active)	53.4%	23.8%	17%	65.5%
C=C1C(=O)O[C@H]2[C@H]1CC/C(COC(=O)/C=C/c1cccnc1)=C\CC[C@@]1(C)O[C@@H]21	56.2%	38.5%	93.6%	72.4%	77.4%	19.1%	-43.5% (active)	61.8%	2.95% (active)	-46% (active)
